Screening results: PubChem BioAssay, several laboratories
LGR2 antag: Drosophila LGR2 receptor signaling inhibition | HEK293 LGR2, CRE-luciferase, bursicon-stimulated, 4 h | inhibition, % at 9.99 µM | actives 0.35% (n = 380,000);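 active = drop in luminescence signal, shown as inhibition above about 50% in the replicate tests, limit read from the data, passing the limit was not always enough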;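 note: agonist challenge used bursicon conditioned medium at about half maximal strength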
EWS-Fli block: blocks EWS/Fli oncoprotein-driven transcription. actives 0.67% (n = 350,000). AID 651661. inhibition, % at 12.6 µM. A673 NR0B1-luciferase reporter, viability-normalised;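 active = mean inhibition of at least 50% after viability correction, with every replicate also passing that limit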;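 note: firefly luciferase signal divided by Alamar Blue viability fluorescence both relative to DMSO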
TROY signal inh: inhibitors of TROY-dependent NF-kB signaling | Q293 LMP1-TROYcd NF-kB luciferase reporter, 4 h | inhibition, % at 10 µM | actives 0.98% (n = 360,000);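 active = compounds whose plate-normalised and pattern-corrected inhibition of the luciferase reporter signal at the single screening dose is 50% or more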
TWEAK-Fn14 inh: inhibitors of TWEAK-Fn14 interaction signaling | TWEAK-stimulated Fn14 reporter cells, luciferase luminescence, 8 h | actives 2% (n = 360,000) | inhibition, % at 10 µM; in the data active = inhibition above about 50%
PAX8 reporter: inhibitors of PAX8 transcriptional activity in RMG-I cells; RMG-I TPO-luciferase reporter, SteadyGlo, 24 h; inhibition, % at 12.6 µM; actives 1.2% (n = 360,000);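 active = mean replicate inhibition at least 60% with every replicate also reaching 60%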;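 note: luciferase light reporting Pax8 driven TPO promoter activity; plate controls were median of neutral control wells for no effect and mitoxantrone controls for full effect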
Active calls of the source: *; u = inconclusive; x = no result given; ! = not active in a repeat. This is a sample that favours compounds with a hit; in the whole collection about 2.8% have one here.

SMILES	LGR2 antag	EWS-Fli block	TROY signal inh	TWEAK-Fn14 inh	PAX8 reporter
C/C(=N\OCC(=O)NCC(F)(F)F)c1cc2ccccc2o1	-35	-71	-53	3	84*
Cc1nn(C)c2nc(-c3cccs3)cc(C(F)(F)F)c12	x	-9	11	9	1
Cc1c(C(=O)Nc2ccc(F)cc2)oc2ccc(S(=O)(=O)N3CCC4(CC3)OCCO4)cc12	x	x	34	54*	x
COc1ccc(NS(=O)(=O)c2cc(NC(=O)c3ccc(=O)[nH]n3)ccc2C)cc1	-8	56*	18	12	26
COc1ccc(OC)c(C(=O)c2coc3ccc(OC(C)=O)cc23)c1	-29	0	-54	-23	9
O=C(Nc1ccc(C(F)(F)F)cc1)N1C[C@@H]2N[C@H](C1)C2c1ccc(/C=C/c2ccccc2)cc1 (some centres not stated)	2	6	x	x	90*!
COc1ccc(CCNc2nnc(Sc3nnnn3-c3ccccc3)s2)cc1OC	x	x	25	38	94*
Cc1ccc(Nc2cc(=O)oc3ccccc23)c(C)c1	x	x	3	41	x
COCC(=O)Nc1ccc2c(c1)C(=O)N(C)C[C@@H](OC)[C@@H](C)CN(C(=O)Cc1cccnc1)[C@H](C)CO2	-4	0	x	x	x
O=C(O)C[C@H]1C[C@@H]2c3cc(NS(=O)(=O)c4ccc(F)cc4)ccc3O[C@@H]2[C@H](CO)O1	8	-6	x	x	-1
CCc1ccc2oc(-c3cccc(N)c3)nc2c1	x	x	34	75*	28
CCC(=O)Nc1ccc2c(c1)C(=O)N(C)[C@@H]1CC[C@@H](CC(=O)NC3Cc4ccccc4C3)O[C@H]1CO2	11	5	x	x	0
C[C@H]1CCCCO[C@@H](CN(C)C(=O)Nc2ccc3c(c2)OCO3)[C@@H](C)CN([C@@H](C)CO)C(=O)c2cc(NC(=O)c3ccccc3)ccc2O1	4	-8	x	x	-20
O=C(Nc1ccc(F)cc1)N1CC(=O)N2[C@H](CO)[C@@H](c3ccc(C4=CCCC4)cc3)[C@H]2C1	9	-5	x	x	21
O=C(C[C@H]1CC[C@@H]2[C@H](COC[C@@H](O)CN2Cc2ccc(Cl)cc2)O1)NCc1ccccc1Cl	6	4	x	x	21
CCCC#Cc1ccc([C@@H]2[C@H](CO)N3C(=O)CN(C(=O)c4ccc(F)cc4)C[C@@H]23)cc1	1	7	x	x	x
Cc1ccc(S(=O)(=O)Nc2ccc3c(c2)C(=O)N([C@H](C)CO)C[C@@H](C)[C@H](CN(C)Cc2ccc(Cl)c(Cl)c2)OCCCC[C@H](C)O3)cc1	-32	29	x	x	96*
COc1ccccc1C#Cc1ccc2c(c1)O[C@H](CN(C)Cc1cncnc1)[C@H](C)CN([C@H](C)CO)S2(=O)=O	10	13	x	x	41
O=C(C[C@H]1CC[C@H]2[C@@H](COC[C@H](O)CN2C(=O)c2ccncc2)O1)NCc1cccc(F)c1	13	1	x	x	-11
CN1C(=O)c2cc(NC(=O)C3CCC3)ccc2OC[C@H]2O[C@H](CC(=O)NCC3CCCCC3)CC[C@@H]21	-7	0	x	x	-1
COC(=O)C[C@@H]1CC[C@H]2[C@H](COc3ccc(NC(=O)Nc4cccc(Cl)c4)cc3C(=O)N2C)O1	16	u	x	x	14
O=C(Cc1ccccn1)NCC[C@@H]1CC[C@@H](NC(=O)Nc2ccc(C(F)(F)F)cc2)[C@@H](CO)O1	16	-14	x	x	69*
CC(c1ccco1)N(C(=O)c1ccccc1NS(=O)(=O)c1ccc(Cl)c([N+](=O)[O-])c1)c1ccccn1 (configuration not stated)	9	21	71*	38	25
Cc1cc(N2CCOCC2)ccc1/C=C1\SC(=O)N(C(C)C)C1=O	x	x	26	49	x
CCNC(=O)[C@@H]1[C@@H](CO)[C@@H]2Cn3c(ccc(-c4cccnc4)c3=O)[C@H]1N2Cc1ccccc1	7	9	x	x	-9
SMILES	LGR2 antag	EWS-Fli block	TROY signal inh	TWEAK-Fn14 inh	PAX8 reporter
COc1ccc(NC(=O)c2cc(-c3cc(C)cc(C)c3O)n[nH]2)cc1Cl	x	x	64*	82*	36
Cc1noc(C)c1S(=O)(=O)Nc1cccc2c1O[C@H](CN(C)Cc1ccc(-c3ccccc3)cc1)[C@H](C)CN([C@@H](C)CO)C2=O	9	-4	x	x	-9
O=S1(=O)c2ccc(Br)cc2N2CC[C@H](C2)N1Cc1ccc(Cl)cc1	-13	66*	12	8	27
CC(C)(C)C(=O)Nc1ccc(-c2cc3cc(Cl)ccc3o2)cc1	x	-36	61*	58*	-71
COc1ccc2c(c1)C(C)=CC(C)(C)N2S(=O)(=O)c1ccc(C)cc1	5	u	-2	27	79*
CCN1[C@@H]2c3ccc(-c4ccccc4F)c(=O)n3C[C@H]1[C@H](CO)[C@H]2C(=O)N1CCCCC1	-19	0	x	x	-12
COC(=O)C(C(=O)OC)C(CC(=O)c1ccc(C)cc1)c1cc(OC)c(OC)c(OC)c1 (configuration not stated)	-4	-1	6	5	-9
Cc1cccc(CN(C)C[C@@H]2Oc3ncc(-c4cc5ccccc5o4)cc3C(=O)N([C@H](C)CO)C[C@@H]2C)c1	2	5	x	x	3
Cc1csc2ncnc(N3CCN(C(=O)Nc4ccc(OC(F)(F)F)cc4)CC3)c12	x	10	40	63*	5
Nc1cccc(-c2cc3ccccc3oc2=O)c1	-127	-13	67*	60*	-32
COc1ccc(CNC(=S)Nc2ccc(-c3ccccc3)cc2)cc1	-7	1	15	7	-5
N/C(=N\OC(=O)c1cccc(Br)c1)c1ccccn1	77*	x	66*	86*	7
N#Cc1ccc(-c2ccc(OCC(O)Cn3nnc4ccccc43)cc2)cc1 (configuration not stated)	x	x	52*	37	5
O=c1cc(O)c(-c2ccc(Cl)cc2)c(Cl)[nH]1	-5	9	2	0	27
C[C@@H]1CN([C@@H](C)CO)C(=O)c2cc(NC(=O)Nc3ccc(C(F)(F)F)cc3)ccc2O[C@H]1CN(C)Cc1ccc(C(F)(F)F)cc1	-1	-6	x	x	70*
COCCNC(=O)C[C@@H]1CC[C@H](NC(=O)NC2CCCC2)[C@@H](CO)O1	-3	-2	x	x	4
COCCCN=C1NN=C(c2cc(C)n(Cc3ccco3)c2C)CS1	-30	54*	2	10	-35
